sPLA2-III inh – human group III sPLA2 inhibitors, primary screen, biochemical, QFRET, BODIPY PC-A2 liposome substrate. Group 3 secretory phospholipase A2 (Homo sapiens), Q9NZ20. QFRET BODIPY PC-A2 liposome hydrolysis, fluorescence. inhibition, % at 12.2 µM. actives 0.56% (n = 370,000). AID 743126, 2013;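 active = inhibition above mean plus 3 SD of compounds lying within the high and low control bounds, cut at about 19% in these data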
Target sequence (Q9NZ20 whole entry, looked up): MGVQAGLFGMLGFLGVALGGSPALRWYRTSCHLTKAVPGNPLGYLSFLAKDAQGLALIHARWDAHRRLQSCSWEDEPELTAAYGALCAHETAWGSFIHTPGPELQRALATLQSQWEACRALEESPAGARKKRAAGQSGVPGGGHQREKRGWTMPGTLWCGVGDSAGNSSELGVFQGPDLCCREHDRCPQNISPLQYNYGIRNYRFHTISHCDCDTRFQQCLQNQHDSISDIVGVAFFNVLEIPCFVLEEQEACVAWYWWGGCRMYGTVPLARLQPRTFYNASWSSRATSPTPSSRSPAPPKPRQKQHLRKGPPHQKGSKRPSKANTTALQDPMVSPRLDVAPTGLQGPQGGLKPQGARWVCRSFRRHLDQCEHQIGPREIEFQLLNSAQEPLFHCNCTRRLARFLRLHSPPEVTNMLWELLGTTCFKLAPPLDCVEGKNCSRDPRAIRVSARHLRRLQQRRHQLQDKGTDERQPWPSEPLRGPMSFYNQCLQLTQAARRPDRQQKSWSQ
PG9 binder – binders of HIV-1 gp120 antibody PG9, primary screen, biochemical, TR-FRET; HIV-1 gp120 / PG9 antibody interaction; TR-FRET gp120-PG9 antibody binding; inhibition, % at 6.7 µM; actives 0.43% (n = 360,000); AID 624416, 2012; in the data active = inhibition above about 8.5%
MsrA inhibitor – bovine MsrA enzyme inhibitors, primary screen, biochemical, absorbance, HTS; Methionine sulfoxide reductase A (Bos taurus); purified bovine MsrA, absorbance read-out; inhibition, % at 15.5 µM; actives 0.75% (n = 360,000); AID 651718, 2012; in the data active = inhibition above about 4.5%
MsrA act – bovine MsrA enzyme activators, primary screen, biochemical, absorbance, HTS. activation, % at 10.6 µM. purified bovine MsrA, absorbance read-out. actives 0.3% (n = 360,000). Methionine sulfoxide reductase A (Bos taurus); in the data active = activation above about 7.5%
rCAG RNA binder – binders of r(CAG) RNA repeats, primary screen, biochemical, fluorescence; r(CAG) RNA repeat, TO-PRO-1 dye displacement fluorescence; actives 1.3% (n = 370,000); inhibition, % at 3 µM; AID 651821, 2012;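 active = inhibition above the plate cutoff, the mean of all test compounds on that plate plus 3 SD, cut at about 35% in these data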;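 note: higher means more dye released from RNA so lower well fluorescence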
rCAG bind conf – small molecules binding CAG repeat RNA – biochemical, fluorescence, confirmation | shares compounds with rCAG RNA binder | inhibition, % at 3 µM | r(CAG) RNA repeat, TO-PRO-1 dye displacement fluorescence | actives 70% (n = 4,300);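 active = inhibition above a per-plate cutoff, the mean inhibition of sample wells plus 3 SD, cut at about 35% in these data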;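 note: loss of TO-PRO-1 fluorescence as compound displaces dye from 1x1 AA loop RNA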
DNA CAG counter – displacement of TO-PRO-1 from CAG DNA duplex, counter-screen for rCAG RNA repeat binder project, biochemical, fluorescence, TO-PRO-1 dye, d(CAG) DNA oligo. shares compounds with rCAG RNA binder. d(CAG) DNA oligo TO-PRO-1 dye displacement. inhibition, % at 3 µM. actives 94% (n = 4,300);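 active = inhibition above its plate's cutoff, the mean test-well inhibition plus 3 SD, cut at about 4.8% in these data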;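 note: hits displace the dye from DNA and so lower well fluorescence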
Numbers stand for hits. Compounds with a hit are over-represented: about 3.2% of the library has one in this group of screens.

What do the screens show for `COc1ccc([C@@H]2CC=C(C(=O)O)[C@H](c3ccc(C)cc3)N2S(=O)(=O)c2ccc(C)cc2)cc1OC`?
sPLA2-III inh: inactive; PG9 binder: inactive; MsrA inhibitor: inactive; MsrA act: inactive; rCAG RNA binder: 40; rCAG bind conf: 36; DNA CAG counter: 7.8

Results for CN(c1cc2c(c3c1ccn3C)C1CCC2O1)C1CCCCC1 (stereo not given) ?
sPLA2-III inh: inactive; PG9 binder: inactive; MsrA inhibitor: inactive; MsrA act: inactive; rCAG RNA binder: inactive

How did O=C(NNC(=S)Nc1cccc2ccccc12)c1cccc(Br)c1 do in these assays?
sPLA2-III inh: inactive; PG9 binder: inactive; MsrA inhibitor: inactive; MsrA act: inactive; rCAG RNA binder: 66; rCAG bind conf: 72; DNA CAG counter: 36

What do the screens show for `COc1ccc(NC(=O)[C@@]2(CC(=O)O)CC(/C=C/c3ccccc3)=NO2)cc1`?
sPLA2-III inh: inactive; PG9 binder: inactive; MsrA inhibitor: inactive; MsrA act: inactive; rCAG RNA binder: inactive

What do the screens show for `Cc1ccc(S(=O)(=O)N2[C@@H](c3ccc(Br)cc3)C(C(=O)O)=CC[C@H]2c2ccc(Cl)c(Cl)c2)cc1`?
sPLA2-III inh: inactive; PG9 binder: inactive; MsrA inhibitor: inactive; MsrA act: inactive; rCAG RNA binder: 87; rCAG bind conf: 82; DNA CAG counter: 52

What do the screens show for `Cc1c(CC(=O)O)c(=O)oc2c(C)c(OCc3nn[nH]n3)ccc12`?
sPLA2-III inh: inactive; PG9 binder: inactive; MsrA inhibitor: inactive; MsrA act: inactive; rCAG RNA binder: inactive

Results for CC1(C)CC(C(CC(=O)N2CCCC2)Cc2ccccc2)CCO1 (stereo not given) ?
sPLA2-III inh: inactive; PG9 binder: inactive; MsrA inhibitor: inactive; MsrA act: inactive; rCAG RNA binder: 41.5; rCAG bind conf: inactive; DNA CAG counter: inactive

How did CC(=O)c1sc(-c2ccccc2)cc1NS(=O)(=O)c1ccccc1 do in these assays?
sPLA2-III inh: inactive; PG9 binder: inactive; MsrA inhibitor: inactive; MsrA act: inactive; rCAG RNA binder: 83; rCAG bind conf: inactive; DNA CAG counter: inactive

Results for COc1ccc(Br)c2oc(S)cc(=O)c12 ?
sPLA2-III inh: inactive; PG9 binder: inactive; MsrA inhibitor: inactive; MsrA act: inactive; rCAG RNA binder: 41; rCAG bind conf: inactive; DNA CAG counter: 7.6

What do the screens show for `COc1cc(OC)cc(-c2c(C#Cc3ccsc3)c3cc(-c4ccc5[nH]ccc5c4)ccc3n2C)c1`?
sPLA2-III inh: inactive; PG9 binder: inactive; MsrA inhibitor: inactive; MsrA act: inactive; rCAG RNA binder: 37; rCAG bind conf: inactive; DNA CAG counter: 22

What do the screens show for `CC(C)CN1C(=O)[C@]2(CC(=O)N(C)C2c2ccccc2)c2cc(-n3cc(C4=CCCCC4)nn3)ccc21` (stereo not given in full)?
sPLA2-III inh: inactive; rCAG RNA binder: inactive

Results for COc1ccc(-n2c(O)c(/C=N/NS(=O)(=O)c3ccc(C)cc3)c3ccccc3c2=O)cc1OC ?
sPLA2-III inh: inactive; PG9 binder: inactive; MsrA inhibitor: inactive; MsrA act: inactive; rCAG RNA binder: 66; rCAG bind conf: 59; DNA CAG counter: 24

What do the screens show for `CCCCN(C)S(=O)(=O)c1ccc(C(=O)Nc2nnc(-c3ccco3)o2)cc1`?
sPLA2-III inh: inactive; PG9 binder: inactive; MsrA inhibitor: inactive; MsrA act: inactive; rCAG RNA binder: 37; rCAG bind conf: inactive; DNA CAG counter: 8.2

How did COc1cccc(C2C(C(=O)c3cccs3)=C(O)C(=O)N2c2cc(C)on2)c1 (stereo not given) do in these assays?
sPLA2-III inh: inactive; PG9 binder: inactive; MsrA inhibitor: inactive; MsrA act: inactive; rCAG RNA binder: inactive

Results for Nc1c(C=C2C=CC(=O)C=C2)c(=O)nc2snc(SCc3ccccc3)n12 ?
sPLA2-III inh: inactive; PG9 binder: inactive; MsrA inhibitor: inactive; MsrA act: inactive; rCAG RNA binder: 51.7; rCAG bind conf: 49.7; DNA CAG counter: 16.4

What do the screens show for `CCOC(=O)Cn1cc(CN2CCS(=O)(=O)N(Cc3ccc(Cl)cc3)C(C(=O)OC)C2)nn1` (stereo not given)?
sPLA2-III inh: inactive; rCAG RNA binder: inactive

Results for O=C(O)c1ccccc1NS(=O)(=O)c1ccc(NNC(=S)Nc2ccc(OC(F)F)cc2)c([N+](=O)[O-])c1 ?
sPLA2-III inh: inactive; PG9 binder: inactive; MsrA inhibitor: inactive; MsrA act: inactive; rCAG RNA binder: 101; rCAG bind conf: 95; DNA CAG counter: 80

Results for Cc1csc(NC(=O)CCCSc2nc3ccccc3s2)n1 ?
sPLA2-III inh: inactive; PG9 binder: inactive; MsrA inhibitor: inactive; MsrA act: inactive; rCAG RNA binder: inactive

What do the screens show for `O=C(Nc1nc(-c2ccccc2)cs1)c1ccccc1NS(=O)(=O)c1ccc(F)cc1`?
sPLA2-III inh: inactive; PG9 binder: inactive; MsrA inhibitor: inactive; MsrA act: inactive; rCAG RNA binder: 89.3; rCAG bind conf: 88.9; DNA CAG counter: 69.6

What do the screens show for `CCC(C)(C)c1ccc(Oc2ccc(N)cc2)cc1`?
sPLA2-III inh: inactive; PG9 binder: inactive; MsrA inhibitor: inactive; MsrA act: inactive; rCAG RNA binder: inactive

What do the screens show for `CCc1ccc(CCNC(=O)OCCCN2CCC3(CCC(C)CC3)C2=O)cc1` (stereo not given)?
sPLA2-III inh: inactive; rCAG RNA binder: inactive

Results for CC(C)C[C@H](NC(=O)c1ccc(Cl)cc1Cl)C(=O)N1CCC[C@H]1C(=O)NCc1ccccc1 ?
sPLA2-III inh: inactive; PG9 binder: inactive; MsrA inhibitor: inactive; rCAG RNA binder: inactive

Results for Cc1onc(-c2ccccc2Cl)c1C(=O)Nc1ccc(S(=O)(=O)Nc2nccs2)cc1 ?
sPLA2-III inh: inactive; PG9 binder: inactive; MsrA inhibitor: inactive; MsrA act: inactive; rCAG RNA binder: 41; rCAG bind conf: 37; DNA CAG counter: 13

What do the screens show for `Cn1cc(S(=O)(=O)c2ccccc2)c(=O)c2cc(Cl)ccc21`?
sPLA2-III inh: inactive; PG9 binder: inactive; MsrA inhibitor: inactive; MsrA act: inactive; rCAG RNA binder: inactive

How did O=C(NC1CCCCN(Cc2cccc(F)c2)C1=O)c1cccc(C(F)(F)F)c1 (stereo not given) do in these assays?
sPLA2-III inh: inactive; rCAG RNA binder: inactive

Results for O=C(N/N=C/c1ccc([N+](=O)[O-])o1)c1cn(-c2ccccc2)nc1-c1ccccc1 ?
sPLA2-III inh: inactive; PG9 binder: inactive; MsrA inhibitor: inactive; MsrA act: inactive; rCAG RNA binder: 39; rCAG bind conf: inactive; DNA CAG counter: 10

What do the screens show for `Cc1nc(C)c(-c2csc(Nc3ccc(N)cc3)n2)s1`?
sPLA2-III inh: inactive; PG9 binder: inactive; MsrA inhibitor: inactive; MsrA act: inactive; rCAG RNA binder: inactive
